Screens: PubChem, Broad Institute
C diff growth: C. difficile growth inhibitors, primary screen, HTS. Clostridium difficile clinical isolate growth, OD600, 24 h; hits give low values. growth activity, negative = inhibition, % at 16 µg/mL (by protocol). 86,000 compounds, 0.25% hits. AID 1259249, 2017;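 active means mean growth activity at or below -80% and every replicate also at or below -80%; inconclusive means mean at or below -80% but some replicate above -80%; inactive means mean growth activity above -80%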;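 further: 0% = DMSO wells and -100% = levofloxacin 16 µg/mL wells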
Pf Dd2 growth: P. falciparum Dd2 growth inhibitors, primary screen, SYBR Green fluorescence, single dose replicates; 72 h; hits give low values; activity change, % at 10 µM; 94,000 compounds, 2.3% hits; AID 1159554, 2015; in the data active means activity change below about -80%; inconclusive means no clear call, values can overlap the other calls
T cruzi growth-1: T. cruzi intracellular proliferation inhibitors, primary screen, cell-based, beta-gal Tulahuen parasites, NIH3T3 host, luminescence. T. cruzi beta-gal in NIH3T3, GalScreen luminescence, 90 h. inhibition, % at 8.34 µM. 77,000 compounds, 5.9% hits. AID 624255, 2012;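 active means mean inhibition above about 93%, with at least 55% of replicates each passing it, limit read from the data, passing the limit was not always enough; inconclusive means only one of those two conditions holds; inactive means neither condition holds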
T cruzi growth-2: T. cruzi intracellular proliferation inhibitors, confirmation, cell-based, NIH3T3 host, beta-gal parasite, luminescence, cherry-pick; 5,600 compounds, 72% hits; inhibition, % at 8.35 µM; T. cruzi beta-gal in NIH3T3, GalScreen luminescence, 90 h; shares compounds with T cruzi growth-1; AID 651739, 2012;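 active means mean replicate inhibition above about 95% and at least 55% of replicates individually reaching it, limit read from the data; inconclusive means only one of the two criteria is met; inactive means neither criterion is met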
T cruzi growth-3: inhibitors of intracellular T. cruzi replication, confirmation, NIH3T3 host cells, beta-gal parasites, cherry-pick, set 2 | shares compounds with T cruzi growth-1 | T. cruzi beta-gal in NIH3T3, GalScreen luminescence, 90 h | inhibition, % at 2.09 µM | 5,600 compounds, 21% hits;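 active means mean inhibition above about 95%, with at least 55% of replicates also reaching it, limit read from the data; inconclusive means meets just one of the two conditions; inactive means meets neither condition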;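 further: plate controls were neutral control median for no effect and positive control median for full effect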
NIH3T3 tox: cytotoxicity in mouse NIH/3T3 fibroblasts, confirmation, cytotoxicity control for T. cruzi proliferation inhibitor project, cell-based, cherry-pick, single point; shares compounds with T cruzi growth-1; NIH/3T3 viability, CellTiter-Glo ATP luminescence, 90 h; cytotoxicity (signal decrease), % at 8.35 µM; 5,600 compounds, 14% hits; AID 651742, 2012;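 active means mean signal decrease across replicates above about 35% based on untreated-well scatter, with enough replicates individually passing, limit read from the data; inconclusive means no rule stated though some were filed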;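 further: 0% = median of neutral control wells and 100% = median of positive control wells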
3T3 cytotox 2: NIH/3T3 fibroblast cytotoxicity, confirmation, cytotoxicity control, cell-based, cherry-pick, single point, set 2 | shares compounds with T cruzi growth-1 | NIH/3T3 viability, CellTiter-Glo ATP luminescence, 90 h | inhibition, % at 24.9 µM | 5,600 compounds, 56% hits | AID 651744, 2012;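 active means mean loss of cell viability signal at or above a set limit, and enough replicates individually reaching it; inconclusive means meets only the mean limit or only the replicate share; inactive means meets neither condition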;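 further: 0% = median of neutral control wells and 100% = median of positive control wells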
Numbers without * were called inactive; ! = repeats disagree. Compounds with a hit are over-represented: about 6.7% of the library has one in this group of screens.

For COc1ccc(S(=O)(=O)Nc2ccc3c(c2)C(=O)N([C@@H](C)CO)C[C@H](C)[C@@H](CN(C)Cc2ccc(C(F)(F)F)cc2)OCCCC[C@H](C)O3)cc1 the results were C diff growth 14, Pf Dd2 growth -44 and T cruzi growth-1 89.
COc1ccccc1CN1CC[C@@H]2[C@@H](CO)Nc3ccc(-c4cccc(F)c4)cc3[C@@H]21 was read as C diff growth -6, Pf Dd2 growth -68 and T cruzi growth-1 49.
Screening CCCN(C)C[C@H]1OCCCC[C@@H](C)Oc2ccc(NS(=O)(=O)c3ccc(F)cc3)cc2C(=O)N([C@H](C)CO)C[C@@H]1C returned C diff growth -6, Pf Dd2 growth 0 and T cruzi growth-1 -9.
Screening COc1ccc(S(=O)(=O)N(C)C[C@@H]2Oc3cc(-c4cccc(F)c4)ccc3S(=O)(=O)N([C@@H](C)CO)C[C@@H]2C)cc1 returned C diff growth 8 and Pf Dd2 growth -69.
`C[C@@H]1CN([C@H](C)CO)C(=O)c2cc(C#CCc3ccccc3)cnc2O[C@@H]1CN(C)C(=O)C1CCCCC1` gave C diff growth 0, Pf Dd2 growth -34 and T cruzi growth-1 35.
C[C@@H]1CCCCO[C@H](CN(C)C(=O)CCC(F)(F)F)[C@H](C)CN([C@H](C)CO)C(=O)c2cc(NS(=O)(=O)c3cccs3)ccc2O1 was read as C diff growth 5, Pf Dd2 growth -26 and T cruzi growth-1 8.
Screening N#C[C@H]1[C@@H](c2ccc(C#CC3CC3)cc2)[C@H](CO)N1C(=O)c1cccc(F)c1 returned C diff growth 12, Pf Dd2 growth -61 and T cruzi growth-1 94.
`C[C@H](CO)N1C[C@H](C)[C@H](CN(C)C(=O)c2ccc3c(c2)OCO3)Oc2cc(/C=C/c3ccccc3)ccc2S1(=O)=O` gave C diff growth 1, Pf Dd2 growth -83*, T cruzi growth-1 106*, T cruzi growth-2 104*, T cruzi growth-3 92, NIH3T3 tox 19 and 3T3 cytotox 2 27*.
For CN(C)C(=O)[C@@H]1[C@@H](CO)[C@@H]2Cn3c(ccc(/C=C/c4ccccc4)c3=O)[C@@H]2N1C(=O)c1cnccn1 the results were C diff growth -1, Pf Dd2 growth -15 and T cruzi growth-1 19.
For CC(=O)N(C)C[C@H]1Oc2ncc(C#Cc3ccc(F)cc3)cc2C(=O)N([C@@H](C)CO)C[C@H]1C the results were C diff growth 2 and Pf Dd2 growth -4.
O=C(CCN1CCCCC1)NCC[C@H]1CC[C@@H](NC(=O)C2CC2)[C@H](CO)O1 was read as C diff growth 1 and Pf Dd2 growth 2.
Screening C[C@H](CO)N1C[C@H](C)[C@H](CN(C)Cc2ccc(C(=O)Nc3ccccc3N)cc2)Oc2c(NC(=O)C3CCOCC3)cccc2C1=O returned C diff growth -2, Pf Dd2 growth -14 and T cruzi growth-1 86.
Screening COc1ccc(S(=O)(=O)Nc2ccc3c(c2)C(=O)N([C@H](C)CO)C[C@H](C)[C@@H](CN(C)Cc2ccc(C(F)(F)F)cc2)OCCCC[C@@H](C)O3)cc1 returned C diff growth -2, Pf Dd2 growth -38, T cruzi growth-1 98*, T cruzi growth-2 102*, T cruzi growth-3 38, NIH3T3 tox 9 and 3T3 cytotox 2 84*.
Screening O=C(C[C@H]1CC[C@H](NC(=O)Nc2cc(F)ccc2F)[C@H](CO)O1)Nc1ccccc1 returned C diff growth 8.
`C[C@H](NC(=O)C[C@@H]1C[C@@H]2c3cc(NS(C)(=O)=O)ccc3O[C@@H]2[C@H](CO)O1)c1ccccc1` gave C diff growth -3 and Pf Dd2 growth 9.
`CC(C)(C)OC(=O)CC[C@@]12N=C(c3ccc(OCCCO)cc3)O[C@@H]1c1ccccc1CN(C(=O)c1ccccc1)C2=O` gave C diff growth 4.
For CCc1cnc(N2[C@H](C#N)[C@@H](c3ccccc3)[C@@H]2CO)s1 the results were C diff growth 1, Pf Dd2 growth 14 and T cruzi growth-1 36.
Screening COC(=O)C[C@@H]1CC[C@H]2[C@H](COc3ccc(NC(=O)NC(C)C)cc3C(=O)N2C)O1 returned C diff growth -6, Pf Dd2 growth 10 and T cruzi growth-1 -17.
`COc1cccc(-c2ccc3c(c2)O[C@H](CN(C)Cc2cccnc2)[C@@H](C)CN([C@@H](C)CO)S3(=O)=O)c1` gave C diff growth -1, Pf Dd2 growth -58, T cruzi growth-1 119*, T cruzi growth-2 105*, T cruzi growth-3 106*, NIH3T3 tox inconclusive and 3T3 cytotox 2 60*.
For CC(=O)N[C@H]1CC[C@@H](CCNC(=O)Nc2ccc(C(F)(F)F)cc2)O[C@@H]1CO the results were C diff growth -77, Pf Dd2 growth 11 and T cruzi growth-1 16.
For COc1ccccc1S(=O)(=O)N(C)C[C@H]1Oc2cc(C#CCC(C)C)ccc2S(=O)(=O)N([C@H](C)CO)C[C@@H]1C the results were C diff growth 3, Pf Dd2 growth -58 and T cruzi growth-1 79.
`C[C@@H]1CN([C@H](C)CO)C(=O)Cc2cc(NC(=O)Cc3cn(C)c4ccccc34)ccc2O[C@H]1CN(C)Cc1ccc(C(F)(F)F)cc1` gave C diff growth 11, Pf Dd2 growth -21, T cruzi growth-1 100*, T cruzi growth-2 105*, T cruzi growth-3 63, NIH3T3 tox inconclusive and 3T3 cytotox 2 71*.
C[C@@H]1CN([C@@H](C)CO)C(=O)c2cc(NC(=O)Nc3cccc4ccccc34)ccc2O[C@@H](C)CCCCO[C@H]1CN(C)C(=O)Nc1cccc2ccccc12 was read as Pf Dd2 growth -9 and T cruzi growth-1 8.
C[C@H]1CCCCO[C@H](CN(C)Cc2ccc(C(=O)O)cc2)[C@@H](C)CN([C@@H](C)CO)C(=O)c2cc(NC(=O)CCC(F)(F)F)ccc2O1 was read as C diff growth -5, Pf Dd2 growth 42 and T cruzi growth-1 -28.
COc1cccc(-c2ccc3c(c2)[C@H]2[C@H](CCN2C(=O)CN2CCOCC2)[C@@H](CO)N3)c1 was read as C diff growth -9, Pf Dd2 growth -16, T cruzi growth-1 inconclusive, T cruzi growth-2 87, T cruzi growth-3 34, NIH3T3 tox -9 and 3T3 cytotox 2 -2.
`COc1ccc(C#Cc2ccc3c(c2)[C@H]2[C@H](CCN2C(=O)C2CC2)[C@@H](CO)N3)cc1` gave C diff growth 15, Pf Dd2 growth -46, T cruzi growth-1 116*, T cruzi growth-2 93, T cruzi growth-3 36, NIH3T3 tox 7 and 3T3 cytotox 2 14.
